# CaV13 FRET inh: Disruptors of the CACNA1D IQ motif to Ca2+-dependent inactivation inhibitor domain association, primary screening, Förster resonance energy transfer in intact living …; HEK cells, CFP/YFP FRET ICDI-IQ, plate reader, 10 min; percent FRET-ratio fall versus neutral wells; inhibition, % at 12.3 µM; 340,000 compounds, 0.098% hits; AID 743397;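 active = mean replicate inhibition of at least 30% and at least 1% of replicates passing that level; inconclusive = only one of the two criteria is met; inactive = neither criterion is met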
# ERAP1 inh: human ERAP1 aminopeptidase inhibitors, primary screen, biochemical, single point, plate reader. Endoplasmic reticulum aminopeptidase 1 (Homo sapiens), Q9NZ08. recombinant ERAP1, Leu-AMC fluorescence, 60 min. inhibition, % at 10.7 µM. 340,000 compounds, 0.15% hits. AID 652197, 2013;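 active = mean replicate inhibition of at least 30%, or all replicates individually reaching that 30% level; inactive = mean below 30% and not every replicate reaching it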
# Ecoli rRNA inh: reduced GFP signal of wild-type E. coli, primary screen, bacterial rRNA inhibitor project, GFP/RFP fluorescence, OD600, single point. E. coli WT GFP vs humanized-ribosome RFP mutants, 24 h; stronger effect = lower value; DMSO median 0, no signal -100. GFP signal change (wild-type ribosome), % (concentration not given with the values). 350,000 compounds, 1.6% hits. AID 720706, 2013;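 active = significant combined selectivity score with lowered wild-type GFP, culture density cut under 30%, mutant RFP and density less affected; inactive = any of these conditions unmet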
# DENV2 CPE: inhibitors of DENV2 cytopathic effect, primary screen, cell-based, plate reader, single concentration; AID 651640, 2012; CPE inhibition, % at 9.99 µM; 350,000 compounds, 1.7% hits; DENV2-infected cells, cytopathic effect rescue; in the data active = CPE inhibition above about 20%, passing the limit was not always enough; inconclusive = no clear call, values can overlap the other calls; tested in BHK-21 cells
# PGC1a acetyl inh: inhibitors of PGC1a acetylation signal, primary screen, cell-based, U2OS, AlphaScreen, inhibitor mode; AlphaScreen anti-acetyl-lysine; with virally co-expressed GCN5 acetyltransferase; inhibition, % at 15.6 µM; 350,000 compounds, 0.17% hits;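 active = every replicate shows inhibition of at least 40%; inconclusive = mean inhibition at least 40% but some replicate below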
# INS-1E GSIS act: GLuc luminescence reporter in INS-1E cells, primary screen for activators of glucose-dependent secretion of insulin; activation, % at 16.6 µM; INS-1E GLuc reporter insulin secretion, 2-3 h; 370,000 compounds, 0.61% hits;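 active = lowest replicate activation of at least 40%, so every replicate reaches that level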
# Hits are given with their value; . = inactive; ? = inconclusive; / = no result shown; ! = not confirmed by another sample. The list is not random: actives were taken first. Their share in the collection is about 3.2%.
SMILES,CaV13 FRET inh,ERAP1 inh,Ecoli rRNA inh,DENV2 CPE,PGC1a acetyl inh,INS-1E GSIS act
C[C@H](CO)N1C[C@H](C)[C@H](CN(C)Cc2ccncc2)Oc2ccc(NC(=O)Cc3ccccc3)cc2CC1=O,/,.,.,.,.,.
CN1C(=O)c2cc(NC(=O)C3CCCC3)ccc2OC[C@H]2O[C@H](CC(=O)NCCc3ccncc3)CC[C@H]21,/,.,.,165.6,.,.
COC(=O)Cc1c(O)ccn(Cc2ccc(Cl)c(Cl)c2)c1=O,.,.,-21,.,.,.
O=C(C[C@@H]1C[C@@H]2c3cc(NC(=O)c4ccc5c(c4)OCO5)ccc3O[C@@H]2[C@@H](CO)O1)NC1CCCC1,/,.,.,34,.,.
Cc1cccc(Oc2coc3cc(OC(=O)c4cncc(Br)c4)ccc3c2=O)c1,/,.,-18,.,/,.
COc1ccc(NC(=O)Nc2cccc3c2O[C@@H](CN(C)S(=O)(=O)c2ccc(OC)cc2)[C@@H](C)CN([C@@H](C)CO)C3=O)cc1,/,.,.,.,.,.
Cc1ccc(Oc2ccc(Cl)cc2N)cc1,.,.,.,.,.,.
C[C@H](CO)N1C[C@H](C)[C@H](CN(C)C(=O)Nc2ccccc2F)Oc2ncc(C#CCN(C)C)cc2C1=O,/,.,.,72.3,.,.
O=C(CCCCCCCC(=O)NNC(=O)Nc1ccccc1)NNC(=O)Nc1ccccc1,.,.,.,115.2,/,.
COc1ccc(N2C(=O)C3C(C2=O)C3(c2ccccc2)c2ccccc2)cc1 (stereo not given),.,.,-19.8,?,/,.
C[C@@H]1CN([C@H](C)CO)C(=O)Cc2cc(NC(=O)CCCCCC(=O)Nc3ccccc3N)ccc2O[C@H]1CN(C)Cc1ccc(C(F)(F)F)cc1,/,.,.,.,.,.
COc1ccc(NC(=O)Nc2cccc3c2O[C@H](CN(C)C(=O)Nc2c(C)noc2C)[C@H](C)CN([C@H](C)CO)C3=O)cc1,/,.,.,.,.,.
O=c1nc2ccccc2c(NS(=O)(=O)c2ccccc2)n1-c1ccccc1,.,/,/,/,.,/
COc1ccc2c3c([nH]c2c1)[C@H](CO)N(C(C)=O)CC31CN(C(=O)Nc2c(C)noc2C)C1,/,/,.,.,.,.
CCN(Cc1ccccc1)C(=O)C1CCN(c2ncnc3c2nc2n3CCCCC2)CC1,.,.,-25,.,/,.
CC(/C=N/NC(=O)c1cc(-c2cccn2C)n[nH]1)=C\c1ccccc1,.,.,-40.4,.,.,.
CCC(C)(C)c1ccc(OCCCC[n+]2cccc(C)c2)c(C(C)(C)CC)c1,.,.,.,.,/,184.6
COC(=O)[C@]1(Cc2ccccc2)N[C@H](CN(C)S(=O)(=O)c2ccc(C)cc2)[C@@H]2C(=O)N(Cc3ccccc3)C(=O)[C@@H]21,.,.,.,24.2,.,.
COc1cc(CCCN2C(=S)NC[C@@H]2c2ccccc2)cc(OC)c1OC,.,/,.,25,.,.
CCC(=O)Nc1sc(Cc2ccc3c(c2)OCO3)c(C)c1C(N)=O,.,.,-26.3,.,.,66.9
COc1cccc(-c2cnc3c(c2)C(=O)N([C@@H](C)CO)C[C@@H](C)[C@@H](CN(C)CC2CC2)O3)c1,/,/,.,/,.,.
COc1ccc(NC(=O)Nc2ccc3c(c2)C(=O)N([C@H](C)CO)C[C@H](C)[C@@H](CN(C)C(=O)C2CCCCC2)OCCCC[C@H](C)O3)cc1,/,.,.,.,.,.
O=C(C[C@H]1C(=O)N(Cc2ccccc2)C[C@@H]1Cc1ccccc1)Nc1ccc(Br)cc1,.,.,.,25.6,/,.
CCc1cccc(CC)c1NC(=O)COC(=O)c1cccc(S(=O)(=O)N2CCc3ccccc3C2)c1,.,.,/,/,/,/
O=C(C[C@H]1CC[C@H]2[C@@H](COC[C@H](O)CN2S(=O)(=O)c2ccc(Cl)cc2)O1)N[C@@H]1CCN(Cc2ccccc2)C1,/,.,.,.,.,.
SMILES,CaV13 FRET inh,ERAP1 inh,Ecoli rRNA inh,DENV2 CPE,PGC1a acetyl inh,INS-1E GSIS act
Cc1cc2oc(C(=O)Nc3ccc(S(=O)(=O)Nc4onc(C)c4C)cc3)cc(=O)c2cc1Cl,.,.,-30,.,.,.
CCCn1c(N2CCN(C(=O)Nc3ccc(Cl)cc3)CC2)nc2ccccc21,.,.,-26,.,.,.
O=c1c2c([nH]c3ccc(Br)cc13)CCCC2,/,/,/,/,.,/
O=C(N/N=C/C=C\c1ccccc1[N+](=O)[O-])c1ccccn1,.,.,.,.,.,.
COc1ccc(OC)c(CCNC(=O)c2ccc(CS(=O)Cc3ccc(Cl)cc3)o2)c1 (stereo not given),.,.,-28,.,.,.
CCOC(=O)/C(=N\Nc1ccc(C(C)=O)cc1)c1csc(Nc2ccccc2)n1,.,/,/,/,/,.
O=c1oc2ccccc2c(N2CCCC2)c1CN1CCCC1,.,.,-18,.,.,.
COc1ccc2c3c([nH]c2c1)[C@H](CO)N(C(=O)CN1CCOCC1)CC31CN(C(=O)NC(C)C)C1,/,/,.,.,.,.
CN(C)C(=O)c1ccc(-c2ccccc2[C@H]2[C@H](C#N)N(C(=O)C3CCCCC3)[C@H]2CO)cc1,/,.,.,28,.,.
C[C@@H]1CCCCO[C@@H](CN(C)Cc2ccc(C(=O)O)cc2)[C@@H](C)CN([C@@H](C)CO)C(=O)c2cc(NC(=O)Nc3ccc4c(c3)OCO4)ccc2O1,/,.,.,.,.,.
C/C(=N\N=C(/N)SC1CC(=O)N(c2ccc(Cl)c(Cl)c2)C1=O)c1cccs1 (stereo not given),.,.,-38.7,.,.,.
O=C(Nc1ccc(F)cc1)N[C@H]1C=C[C@H](CC(=O)N2CCCCC2)O[C@@H]1CO,/,.,.,.,.,.
O=C(O)CSc1nc2ccccc2n1Cc1ccccc1,.,.,.,.,.,.
O=C(CSc1nc2scc(-c3ccccc3)c2c(=O)[nH]1)N1CCCCC1,.,.,-35,.,.,.
COc1cc(OC)c(OC)cc1/C=N/n1c(C)nc2ccccc2c1=O,.,.,.,.,.,43
CCOC(=O)c1c(CSC(=N)N)n(-c2ccccc2)c2cc(Br)c(OC(C)=O)cc12,.,.,-42.9,.,/,.
O=C(C[C@H]1C[C@H]2c3cc(NC(=O)NC4CCCC4)ccc3O[C@H]2[C@@H](CO)O1)NCc1ccc2c(c1)OCO2,/,.,.,.,.,.
S=C(Nc1cc(Cl)cc(Cl)c1)N1CCN(c2ccccn2)CC1,.,.,.,.,/,.
O=C(c1ccccc1)c1ccc(OCCCN2CCCC2)cc1,.,.,.,.,.,.
O=C(Cc1ccccn1)N1CC(=O)N2[C@H](CO)[C@@H](c3ccc(C#CC4CCCCC4)cc3)[C@@H]2C1,/,.,.,26.3,.,.

# Assay outcomes from PubChem BioAssay.
